In PubChem BioAssay (NCATS):
Results filed as inconclusive are left out. Activity calls are given as the source filed them. The call rests on the fitted dose curve; in most records, active means well fitted curve in the direction sought with a large enough effect; inconclusive means small, poorly fitted or top-dose-only effect, or another doubt; inactive means no such curve, though single readings can be large; an effect the other way counts as inactive or inconclusive.

Experiments:
Hek293T = assay: Primary qHTS to identify gynecologic anti-cancer compounds using libraries of approved drugs and bioactive compounds (AID 1345084); details: Gynecologic cancer cell panel viability, ATPlite luminescence, 48 h, control line for the selectivity index; series mostly up to 57.5 µM; further: nearly all actives have a fitted effect of over 55% in size
How it was run: (§1)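 Cells, 1,000 per well, plated 16 h, then exposed 48 h at 37 C to compounds. Viability by ATPlite luminescence after 15 min at room temperature.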

JEG-3 = assay: as above; details: Gynecologic cancer cell panel viability, ATPlite luminescence, 48 h; series mostly up to 57.5 µM
How it was run: as §1

OV90 = assay: as above; details: Gynecologic cancer cell panel viability, ATPlite luminescence, 48 h; series mostly up to 57.5 µM
How it was run: as §1

PA-1 = assay: as above; details: Gynecologic cancer cell panel viability, ATPlite luminescence, 48 h; series mostly up to 57.5 µM
How it was run: as §1

SKOV3 = assay: as above; details: Gynecologic cancer cell panel viability, ATPlite luminescence, 48 h; series mostly up to 57.5 µM
How it was run: as §1

Tov-21-G = assay: as above; details: Gynecologic cancer cell panel viability, ATPlite luminescence, 48 h; series mostly up to 57.5 µM
How it was run: as §1

Tov112D = assay: as above; details: Gynecologic cancer cell panel viability, ATPlite luminescence, 48 h; series mostly up to 57.5 µM
How it was run: as §1

[1] = Drug repurposing screens with cells derived from glioblastoma tumor samples (AID 1345199); details: GBM patient neurospheres viability, ATP luminescence, 48 h; further: nearly all actives have a fitted effect of over 40% in size; further: potency means the concentration at half of the fitted maximal effect
How it was run: (§2)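 Four patient lines of CD133+ GBM neurospheres were screened at several concentrations; hits were retested in those lines plus three slower-growing GBM lines, using 48-hour treatment and ATP-based viability.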

astro = assay: as above; details: viability, ATP luminescence, 48 h; series mostly up to 45.9 µM
How it was run: as §2

[2] = at 45.9 µM (top of the series), tumour line B
[3] = at 45.9 µM (top of the series), tumour line D
[4] = at 46.1 µM (top of the series), tumour line C
[5] = at 46 µM (top of the series), tumour line A
On the % scale 0 is the no-effect control and ±100 the full control effect.

CN=C(N)NC(=O)Nc1c(C)cccc1C
inactive: Potency (Hek293T) | Potency (JEG-3) | Potency (OV90) | Potency (PA-1) | Potency (SKOV3) | Potency (Tov-21-G) | Potency (Tov112D) | activity, negative = cell killing [1, 2] -6.83% | activity, negative = cell killing [1, 3] -0.753% | activity, negative = cell killing [1, 4] 0.539% | Potency (astro)
active: Potency ([1]; tumour line A) 17.8 µM

COCCc1ccccn1
inactive: Potency (Hek293T) | Potency (JEG-3) | Potency (OV90) | Potency (PA-1) | Potency (SKOV3) | Potency (Tov-21-G) | Potency (Tov112D)

CN1CCCN=C1/C=C/c1cccs1
inactive: Potency (Hek293T) | Potency (JEG-3) | Potency (OV90) | Potency (PA-1) | Potency (SKOV3) | Potency (Tov-21-G) | Potency (Tov112D) | activity, negative = cell killing [1, 2] -1.18% | activity, negative = cell killing [1, 3] -9.69% | activity, negative = cell killing [1, 5] -29.5% | activity, negative = cell killing [1, 4] 6.9% | Potency (astro)

O=C(CCCCC(=O)Nc1c(I)cc(I)c(C(=O)O)c1I)Nc1c(I)cc(I)c(C(=O)O)c1I
inactive: Potency (Hek293T) | Potency (JEG-3) | Potency (OV90) | Potency (PA-1) | Potency (SKOV3) | Potency (Tov-21-G) | Potency (Tov112D) | activity, negative = cell killing [1, 2] 0.519% | activity, negative = cell killing [1, 3] -19.2% | activity, negative = cell killing [1, 5] -28.1% | activity, negative = cell killing [1, 4] 4.23% | Potency (astro)

CCN(CC)C(=O)C1CN2CCc3cc(OC)c(OC)cc3C2CC1OC(C)=O (stereo unspecified)
inactive: Potency (Hek293T) | Potency (JEG-3) | Potency (OV90) | Potency (PA-1) | Potency (SKOV3) | Potency (Tov-21-G) | Potency (Tov112D)

COC(=O)c1cc(Cl)ccc1OC
inactive: Potency (Hek293T) | Potency (JEG-3) | Potency (OV90) | Potency (PA-1) | Potency (SKOV3) | Potency (Tov-21-G) | Potency (Tov112D)

CC1c2ccccc2CN1NC(=O)c1ccc(Cl)c(S(N)(=O)=O)c1 (stereo unspecified)
inactive: Potency (Hek293T) | Potency (JEG-3) | Potency (OV90) | Potency (PA-1) | Potency (SKOV3) | Potency (Tov-21-G) | Potency (Tov112D) | activity, negative = cell killing [1, 2] -2.5% | activity, negative = cell killing [1, 3] -6.17% | activity, negative = cell killing [1, 5] -22.8% | activity, negative = cell killing [1, 4] -11.2% | Potency (astro)

CO[C@@]1(NC(=O)CSC[C@@H](N)C(=O)O)C(=O)N2C(C(=O)O)=C(CSc3nnnn3C)CS[C@@H]21
inactive: Potency (Hek293T) | Potency (JEG-3) | Potency (OV90) | Potency (PA-1) | Potency (SKOV3) | Potency (Tov-21-G) | Potency (Tov112D) | activity, negative = cell killing [1, 2] -3.3% | activity, negative = cell killing [1, 3] -19.7% | activity, negative = cell killing [1, 5] -20.1% | activity, negative = cell killing [1, 4] -4.96% | Potency (astro)

CC(C)(C)C(=O)OCOC(=O)C1N2C(=O)CC2S(=O)(=O)C1(C)C (stereo unspecified)
inactive: Potency (Hek293T) | Potency (JEG-3) | Potency (OV90) | Potency (PA-1) | Potency (SKOV3) | Potency (Tov-21-G) | Potency (Tov112D) | activity, negative = cell killing [1, 2] -8.27% | activity, negative = cell killing [1, 3] -8.54% | activity, negative = cell killing [1, 5] -19.2% | activity, negative = cell killing [1, 4] -11.5% | Potency (astro)

C/C(=C1\CCOC(=O)S1)N(C=O)Cc1cnc(C)nc1N
inactive: Potency (Hek293T) | Potency (JEG-3) | Potency (OV90) | Potency (PA-1) | Potency (SKOV3) | Potency (Tov-21-G) | Potency (Tov112D)

O=C(O)CCCC[C@@H]1SC[C@@H]2NC(=O)N[C@@H]21
inactive: Potency (Hek293T) | Potency (JEG-3) | Potency (OV90) | Potency (PA-1) | Potency (SKOV3) | Potency (Tov-21-G) | Potency (Tov112D) | activity, negative = cell killing [1, 2] -20.7% | activity, negative = cell killing [1, 3] -14.6% | activity, negative = cell killing [1, 4] -26% | Potency (astro)
active: Potency ([1]; tumour line A) 17.8 µM

OCc1cccnc1
inactive: Potency (Hek293T) | Potency (JEG-3) | Potency (OV90) | Potency (PA-1) | Potency (SKOV3) | Potency (Tov-21-G) | Potency (Tov112D) | activity, negative = cell killing [1, 2] -6.38% | activity, negative = cell killing [1, 3] -1.28% | activity, negative = cell killing [1, 5] -22% | activity, negative = cell killing [1, 4] -5.89% | Potency (astro)

Oc1cccc2[nH]ccc12
inactive: Potency (Hek293T) | Potency (JEG-3) | Potency (OV90) | Potency (PA-1) | Potency (SKOV3) | Potency (Tov-21-G) | Potency (Tov112D)

CCCC(=O)O[C@]1(C(=O)COC(=O)CC)CC[C@H]2[C@@H]3CCC4=CC(=O)CC[C@]4(C)[C@H]3[C@@H](O)C[C@@]21C
inactive: Potency (Hek293T) | Potency (JEG-3) | Potency (OV90) | Potency (PA-1) | Potency (SKOV3) | Potency (Tov-21-G) | Potency (Tov112D) | activity, negative = cell killing [1, 2] -1.31% | activity, negative = cell killing [1, 3] -7.61% | activity, negative = cell killing [1, 5] -4.97% | activity, negative = cell killing [1, 4] 15.1% | Potency (astro)

Cc1ccc(/C=N/n2c(-c3ccccc3)csc2=S)cc1
inactive: Potency (Hek293T) | Potency (JEG-3) | Potency (OV90) | Potency (PA-1) | Potency (SKOV3) | Potency (Tov-21-G) | Potency (Tov112D) | activity, negative = cell killing [1, 2] -0.779% | activity, negative = cell killing [1, 3] -6.23% | activity, negative = cell killing [1, 4] -16.1% | Potency (astro)
active: Potency ([1]; tumour line A) 17.8 µM

C/C=C(/C(=C/C)c1ccc(OC(C)=O)cc1)c1ccc(OC(C)=O)cc1
inactive: Potency (Hek293T) | Potency (JEG-3) | Potency (OV90) | Potency (PA-1) | Potency (SKOV3) | Potency (Tov-21-G) | Potency (Tov112D)

COc1cc(NS(=O)(=O)c2ccc(N)cc2)nc(C)n1
inactive: Potency (Hek293T) | Potency (JEG-3) | Potency (OV90) | Potency (PA-1) | Potency (SKOV3) | Potency (Tov-21-G) | Potency (Tov112D) | activity, negative = cell killing [1, 2] -1.01% | activity, negative = cell killing [1, 3] -8.58% | activity, negative = cell killing [1, 5] -28.7% | activity, negative = cell killing [1, 4] 5.24% | Potency (astro)

O=C(O)Cc1ccc(OCCNC[C@H](O)c2ccccc2)cc1
inactive: Potency (Hek293T) | Potency (JEG-3) | Potency (OV90) | Potency (PA-1) | Potency (SKOV3) | Potency (Tov-21-G) | Potency (Tov112D) | activity, negative = cell killing [1, 2] -8.45% | activity, negative = cell killing [1, 3] 5.34% | activity, negative = cell killing [1, 5] -29.2% | activity, negative = cell killing [1, 4] 9.13% | Potency (astro)
